# Data from the supplement of paper PMC4466140.
# B1: unnamed (peptide)
# chain: DRIRMFIRFPKFLLE
# B2: unnamed (peptide)
# chain: DHPKGPPPPPPPDEK
# Target: CaNbp2
# Experiment: SPOT peptide array binding signal intensity (averaged, normalized) (arbitrary units (background-subtracted, floor 0; scale differs between SH3 domains)); higher = stronger binding of the SH3 domain to the peptide
# In short: (§1)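 Peptides were synthetic 15-mers on cellulose membranes, with every cysteine replaced by serine. They were incubated overnight at 4°C with GST-SH3 domains from four yeast species at 10 μg/ml in TBS-based blocking buffer. Binding signal, the replicate-averaged normalized and background-subtracted spot intensity, is in arbitrary units that differ between domains.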
row,Binder,SPOT peptide array binding signal intensity
1,B1,1050
2,B2,≤ 0

# Target: CaRvs167
# Experiment: as above
# In short: as §1
row,Binder,SPOT peptide array binding signal intensity
1,B1,238
2,B2,0.667

# Target: CaRvs167-3
# Experiment: as above
# In short: as §1
row,Binder,SPOT peptide array binding signal intensity
1,B1,413
2,B2,≤ 0

# Target: CaSho1
# Experiment: as above
# In short: as §1
row,Binder,SPOT peptide array binding signal intensity
1,B1,1280
2,B2,7.5

# Target: CaSla1-D1-D2
# Experiment: as above
# In short: as §1
row,Binder,SPOT peptide array binding signal intensity
1,B1,67
2,B2,12

# Target: CaSla1-D3
# Experiment: as above
# In short: as §1
row,Binder,SPOT peptide array binding signal intensity
1,B1,182
2,B2,2.75

# Target: ScAbp1
# Experiment: as above
# In short: as §1
row,Binder,SPOT peptide array binding signal intensity
1,B1,52.5
2,B2,4

# Target: ScBbc1
# Experiment: as above
# In short: as §1
row,Binder,SPOT peptide array binding signal intensity
1,B1,1.5
2,B2,3.5

# Target: ScBem1-D1
# Experiment: as above
# In short: as §1
row,Binder,SPOT peptide array binding signal intensity
1,B1,3
2,B2,4

# Target: ScBzz1-D1
# Experiment: as above
# In short: as §1
row,Binder,SPOT peptide array binding signal intensity
1,B1,16
2,B2,3400

# Target: ScBzz1-D2
# Experiment: as above
# In short: as §1
row,Binder,SPOT peptide array binding signal intensity
1,B1,12.5
2,B2,45

# Target: ScCyk3
# Experiment: as above
# In short: as §1
row,Binder,SPOT peptide array binding signal intensity
1,B1,62
2,B2,1

# Target: ScFus1
# Experiment: as above
# In short: as §1
row,Binder,SPOT peptide array binding signal intensity
1,B1,601
2,B2,8.5

# Target: ScHof1
# Experiment: as above
# In short: as §1
row,Binder,SPOT peptide array binding signal intensity
1,B1,1.25
2,B2,1

# Target: ScHse1
# Experiment: as above
# In short: as §1
row,Binder,SPOT peptide array binding signal intensity
1,B1,1400
2,B2,2

# Target: ScLsb1
# Experiment: as above
# In short: as §1
row,Binder,SPOT peptide array binding signal intensity
1,B1,≤ 0
2,B2,1

# Target: ScLsb2
# Experiment: as above
# In short: as §1
row,Binder,SPOT peptide array binding signal intensity
1,B1,≤ 0
2,B2,≤ 0

# Target: ScLsb3
# Experiment: as above
# In short: as §1
row,Binder,SPOT peptide array binding signal intensity
1,B1,87
2,B2,≤ 0

# Target: ScLsb4
# Experiment: as above
# In short: as §1
row,Binder,SPOT peptide array binding signal intensity
1,B1,19
2,B2,0.5

# Target: ScMyo3
# Experiment: as above
# In short: as §1
row,Binder,SPOT peptide array binding signal intensity
1,B1,1
2,B2,1750

# Target: ScMyo5
# Experiment: as above
# In short: as §1
row,Binder,SPOT peptide array binding signal intensity
1,B1,1
2,B2,1380

# Target: ScNbp2
# Experiment: as above
# In short: as §1
row,Binder,SPOT peptide array binding signal intensity
1,B1,356
2,B2,18.5

# Target: ScPex13
# Experiment: as above
# In short: as §1
row,Binder,SPOT peptide array binding signal intensity
1,B1,14.8
2,B2,≤ 0

# Target: ScRvs167
# Experiment: as above
# In short: as §1
row,Binder,SPOT peptide array binding signal intensity
1,B1,22.7
2,B2,0.5

# Target: ScSho1
# Experiment: as above
# In short: as §1
row,Binder,SPOT peptide array binding signal intensity
1,B1,870
2,B2,≤ 0

# Target: ScSla1-D1-D2
# Experiment: as above
# In short: as §1
row,Binder,SPOT peptide array binding signal intensity
1,B1,48.5
2,B2,≤ 0

# Target: ScSla1-D3
# Experiment: as above
# In short: as §1
row,Binder,SPOT peptide array binding signal intensity
1,B1,69
2,B2,2.5

# Target: SpAbp1-D1
# Experiment: as above
# In short: as §1
row,Binder,SPOT peptide array binding signal intensity
1,B1,334
2,B2,8

# Target: SpBbc1
# Experiment: as above
# In short: as §1
row,Binder,SPOT peptide array binding signal intensity
1,B1,2.5
2,B2,≤ 0

# Target: SpBzz1-D1
# Experiment: as above
# In short: as §1
row,Binder,SPOT peptide array binding signal intensity
1,B1,103
2,B2,155

# Target: SpBzz1-D2
# Experiment: as above
# In short: as §1
row,Binder,SPOT peptide array binding signal intensity
1,B1,5.5
2,B2,1.75

# Target: SpCyk3
# Experiment: as above
# In short: as §1
row,Binder,SPOT peptide array binding signal intensity
1,B1,16
2,B2,≤ 0

# Target: SpHof1
# Experiment: as above
# In short: as §1
row,Binder,SPOT peptide array binding signal intensity
1,B1,264
2,B2,1

# Target: SpHof1-2
# Experiment: as above
# In short: as §1
row,Binder,SPOT peptide array binding signal intensity
1,B1,35.8
2,B2,6.5

# Target: SpHof1-3
# Experiment: as above
# In short: as §1
row,Binder,SPOT peptide array binding signal intensity
1,B1,1130
2,B2,4

# Target: SpHse1
# Experiment: as above
# In short: as §1
row,Binder,SPOT peptide array binding signal intensity
1,B1,1300
2,B2,87.2

# Target: SpLsb1
# Experiment: as above
# In short: as §1
row,Binder,SPOT peptide array binding signal intensity
1,B1,1.25
2,B2,≤ 0

# Target: SpLsb4
# Experiment: as above
# In short: as §1
row,Binder,SPOT peptide array binding signal intensity
1,B1,139
2,B2,≤ 0

# Target: SpMyo1
# Experiment: as above
# In short: as §1
row,Binder,SPOT peptide array binding signal intensity
1,B1,10.8
2,B2,1880

# Target: SpNbp2
# Experiment: as above
# In short: as §1
row,Binder,SPOT peptide array binding signal intensity
1,B1,957
2,B2,18.5

# Target: SpPex13
# Experiment: as above
# In short: as §1
row,Binder,SPOT peptide array binding signal intensity
1,B1,38
2,B2,10

# Target: SpRvs167
# Experiment: as above
# In short: as §1
row,Binder,SPOT peptide array binding signal intensity
1,B1,40.3
2,B2,≤ 0

# Target: SpSla1-D1-D2
# Experiment: as above
# In short: as §1
row,Binder,SPOT peptide array binding signal intensity
1,B1,≤ 0
2,B2,10

# Target: SpSla1-D3
# Experiment: as above
# In short: as §1
row,Binder,SPOT peptide array binding signal intensity
1,B1,49
2,B2,13

# Target: AgAbp1
# Experiment: as above
# In short: as §1
row,Binder,SPOT peptide array binding signal intensity
1,B2,9

# Target: AgBbc1
# Experiment: as above
# In short: as §1
row,Binder,SPOT peptide array binding signal intensity
1,B2,3.75

# Target: AgBem1-D1
# Experiment: as above
# In short: as §1
row,Binder,SPOT peptide array binding signal intensity
1,B2,≤ 0

# Target: AgBzz1-D1
# Experiment: as above
# In short: as §1
row,Binder,SPOT peptide array binding signal intensity
1,B2,1100

# Target: AgBzz1-D2
# Experiment: as above
# In short: as §1
row,Binder,SPOT peptide array binding signal intensity
1,B2,111

# Target: AgCyk3
# Experiment: as above
# In short: as §1
row,Binder,SPOT peptide array binding signal intensity
1,B2,≤ 0

# Target: AgFus1
# Experiment: as above
# In short: as §1
row,Binder,SPOT peptide array binding signal intensity
1,B2,6.5

# Target: AgHof1
# Experiment: as above
# In short: as §1
row,Binder,SPOT peptide array binding signal intensity
1,B2,≤ 0

# Target: AgHse1
# Experiment: as above
# In short: as §1
row,Binder,SPOT peptide array binding signal intensity
1,B2,33

# Target: AgLsb1
# Experiment: as above
# In short: as §1
row,Binder,SPOT peptide array binding signal intensity
1,B2,1.5

# Target: AgLsb4
# Experiment: as above
# In short: as §1
row,Binder,SPOT peptide array binding signal intensity
1,B2,≤ 0

# Target: AgMyo5
# Experiment: as above
# In short: as §1
row,Binder,SPOT peptide array binding signal intensity
1,B2,1710

# Target: AgNbp2
# Experiment: as above
# In short: as §1
row,Binder,SPOT peptide array binding signal intensity
1,B2,7

# Target: AgRvs167
# Experiment: as above
# In short: as §1
row,Binder,SPOT peptide array binding signal intensity
1,B2,1.17

# Target: AgSho1
# Experiment: as above
# In short: as §1
row,Binder,SPOT peptide array binding signal intensity
1,B2,≤ 0

# Target: AgSla1-D1-D2
# Experiment: as above
# In short: as §1
row,Binder,SPOT peptide array binding signal intensity
1,B2,14

# Target: AgSla1-D3
# Experiment: as above
# In short: as §1
row,Binder,SPOT peptide array binding signal intensity
1,B2,297

# Target: CaAbp1-D1
# Experiment: as above
# In short: as §1
row,Binder,SPOT peptide array binding signal intensity
1,B2,1.5

# Target: CaAbp1-D2
# Experiment: as above
# In short: as §1
row,Binder,SPOT peptide array binding signal intensity
1,B2,1

# Target: CaBbc1
# Experiment: as above
# In short: as §1
row,Binder,SPOT peptide array binding signal intensity
1,B2,≤ 0

# Target: CaBem1-D1
# Experiment: as above
# In short: as §1
row,Binder,SPOT peptide array binding signal intensity
1,B2,≤ 0

# Target: CaBzz1-D1
# Experiment: as above
# In short: as §1
row,Binder,SPOT peptide array binding signal intensity
1,B2,2890

# Target: CaBzz1-D2
# Experiment: as above
# In short: as §1
row,Binder,SPOT peptide array binding signal intensity
1,B2,2700

# Target: CaCyk3
# Experiment: as above
# In short: as §1
row,Binder,SPOT peptide array binding signal intensity
1,B2,≤ 0

# Target: CaFus1
# Experiment: as above
# In short: as §1
row,Binder,SPOT peptide array binding signal intensity
1,B2,≤ 0

# Target: CaHof1
# Experiment: as above
# In short: as §1
row,Binder,SPOT peptide array binding signal intensity
1,B2,2.5

# Target: CaHse1
# Experiment: as above
# In short: as §1
row,Binder,SPOT peptide array binding signal intensity
1,B2,6

# Target: CaLsb1
# Experiment: as above
# In short: as §1
row,Binder,SPOT peptide array binding signal intensity
1,B2,≤ 0

# Target: CaLsb4
# Experiment: as above
# In short: as §1
row,Binder,SPOT peptide array binding signal intensity
1,B2,20.5

# Target: CaMyo5
# Experiment: as above
# In short: as §1
row,Binder,SPOT peptide array binding signal intensity
1,B2,38.8
